Measurements reported in PubChem BioAssay (NCATS).
Values joined by “and” are separate entries in the source; they are usually repeats but may differ in a detail not shown here. Identical values can stand only once. Results filed as inconclusive are left out. Active and inactive are the calls of the source. Calls follow the shape of the dose curve; as a rule, active = well fitted curve in the direction sought with a large enough effect; inconclusive = small, poorly fitted or top-dose-only effect, or another doubt; inactive = no such curve, though single readings can be large; an effect the other way counts as inactive or inconclusive.

Assays:
[1] = target: Lysine-specific demethylase 5B (Homo sapiens) (UniProt Q9UGL1); experiment: Optimization screen for KDM5B Histone Demethylases FDH coupled qHTS against the LOPAC library (AID 1347166); also: 0% is about no effect
How it was run: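 KDM5BDeltaAP (200nM final) in 50mM HEPES pH 7.5, 0.01% Tween-20 was preincubated with compound for 10 min at room temperature. A substrate mix of 12.5uM H3K4Me3, 25uM a-ketoglutarate, ascorbate, Fe2+, NAD+ and formaldehyde dehydrogenase was then added. NADH fluorescence (340/450 nm) was read initially and after 30 min.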

[2] = qHTS to identify inhibitors of the type 1 interferon - major histocompatibility complex class I in skeletal muscle: primary screen against the NCATS LOPAC collection (AID 1347405);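 also: lytic HiBiT luminescence reporting HLA-B protein level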; also: potency is read from the fitted curve at half-maximal effect
How it was run: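 First, engineered myoblasts carrying HLA-B-HiBiT were seeded in medium lacking dexamethasone with 4 ng/ml IFN-beta. After 1 hr, compounds were pinned in (top 46 uM final, 7 points). After 24 hrs at 37 C, luminescence was measured following 10 min lysis.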

[3] = qHTS for inhibitors of adenylyl cyclases using a fission yeast platform: a pilot screen against the NCATS LOPAC library (AID 1347410);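 also: plate controls were DMSO vehicle for no effect and DPI positive control for full effect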
How it was run: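 S. pombe CHP2027 (AC9-GNAS-PDE4D2) carrying a PKA-repressed fbp1-GFP reporter was exposed to LOPAC compounds (final up to 57 µM) for 18 h at 30C in the dark, in EMM with histidine, lysine and uracil; GFP gain-of-signal read by laser scanning cytometry.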

[4] = target: Protein phosphatase 1D (Homo sapiens) (UniProt O15297); experiment: RapidFire Mass Spectrometry qHTS Assay for Modulators of WT P53-Induced Phosphatase 1 (WIP1) (AID 1347424);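 also: amount of dephosphorylated VEPPL-S-QETFS peptide product formed by WIP1; series mostly up to about 63 µM; plate controls were DMSO wells for no effect and GSK830371 inhibitor control at 10 µM for full effect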
How it was run: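 RapidFire mass spectrometry measured dephosphorylated peptide after 5 min room-temperature reaction of 2 uM VEPPL-pS-QETFS with 10 nM WIP1 (50 mM Tris-HCl pH 7.5, 30 mM MgCl2, 0.1 mM EGTA, BSA), following 1 hr compound preincubation; 1 uM isotope-labelled product standard.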

[5] = target: Protein phosphatase 1D (Homo sapiens) (UniProt O15297); experiment: Rhodamine-PBP qHTS Assay for Modulators of WT P53-Induced Phosphatase 1 (WIP1) (AID 1347425); also: % of control where 0% means no effect
How it was run: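 5 nM WIP1 + 10 uM Rh-PBP, 50 mM Tris pH 7.5, 30 mM MgCl2, 1 mM TCEP, 0.1 mM EGTA, BSA; cpds pinned, 1 hr RT; + 10 uM phosphopeptide; fluorescence 1-min reads x 11 min; delta = f1 - f0.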

[6] = target: Single-stranded DNA cytosine deaminase (Homo sapiens) (UniProt Q9GZX7); experiment: Validation qHTS assay for inhibitors of Activation Induced Cytidine Deaminase (AID): AID signal (AID 1347429); also: % is scaled to controls: 0 for no effect and ±100 for the full control effect
How it was run: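 Steps: dispense AID with UDG; pin-transfer compound up to 114 uM final; add DJC20/DJC23 substrate and hold 4 hr at room temperature; add NaOH, hold 30 min; read FRET signal (540/590 nm).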

[7] = Primary qHTS for inhibitors of La Crosse Virus (LACV) - induced cell death in SH-SY5Y cells (AID 1508616);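 also: top concentration of the series differs between compounds; 0% = infected DMSO wells and 100% = uninfected DMSO wells; higher means more rescue of cells from virus-induced death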
How it was run: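 SH-SY5Y, 6000 cells/well; cpd via pin tool in DMSO; LACV 0.01 MOI; 6 d 37C 5% CO2; ATPLite, 5 min RT; luminescence normalized to ±virus DMSO controls.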

[8] = target: Calcium and integrin-binding protein 1 (Homo sapiens) (UniProt Q99828); experiment: Validation qHTS for Identification of Calcium Integrin Binding protein 1 (CIB1) Competitor (AID 1508618); also: % is scaled to controls: 0 for no effect and ±100 for the full control effect
How it was run: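 Displacement of FITC-alphaIIb peptide (100 nM) from CIB1-GST (1 uM) is monitored by polarization in quantitative HTS format; buffer carries 5 mM CaCl2 and 125 mM NaCl at pH 7.4, incubations are at room temperature.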

[9] = target: Calcium and integrin-binding protein 1 (Homo sapiens) (UniProt Q99828); experiment: Primary qHTS for Identification of Calcium Integrin Binding Protein 1 (CIB1) Competitor (AID 1508620);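 also: GST tagged CIB1 binding a fluorescein labelled alphaIIb integrin peptide tracer; top concentration of the series differs between compounds; % is scaled to controls: 0 for no effect and ±100 for the full control effect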
How it was run: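 CIB1-GST (1 uM final) and compound incubated 15 min at room temperature before adding FITC-alphaIIb peptide tracer (100 nM final). Competition for binding read by fluorescence polarization (ex 480, em 540) after another 15 min at room temperature.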

[10] = tested on: Zika virus NS2B-NS3 protease (linked construct); experiment: 384 well plate NINDS Rhodamine confirmatory qHTS for Zika virus inhibitors (AID 1347164); conditions: rhodamine-110 peptide substrate fluorescence;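 also: fluorescence from protease cleavage of Ac-LKRR-rhodamine 110 substrate; potency is read from the fitted curve at half-maximal effect; nearly all actives have a fitted effect of over 65% in size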
How it was run: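 Linked protease at a final 5 nM, 30 nM or 60 nM was preincubated ~15 min with compounds, then given 10 microM Ac-LKRR-Rhodamine 110. Fluorescence (ex 485/em 538 nm) after 25 min in the dark at room temperature.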

[11] = Vero cells viability qHTS for Zika virus inhibitors (AID 1347167); also: potency is read from the fitted curve at half-maximal effect
How it was run: (§1)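 Luminescent ATP readout (CellTiter Glo) after 30 min at 37 degrees C gives viability; cells in DMEM + 4% FBS were treated 24 to 48 hours with compound, following overnight attachment.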

[12] = HepG2 cells viability qHTS for Zika virus inhibitors (AID 1347168); also: % is scaled to controls: 0 for no effect and ±100 for the full control effect
How it was run: as §1

[13] = Tertiary RLuc qRT-PCR qHTS assay for Zika virus inhibitors (AID 1347169); also: potency is read from the fitted curve at half-maximal effect; nearly all actives have a fitted effect of over 55% in size
How it was run: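 Vero cells (1,000 per well) plated overnight at 37 degrees C, treated with compound in DMSO, then infected with recombinant ZIKV-RLuc (Cambodian) at MOI 1-2 for 48-72 hrs. Live-cell Renilla luciferase substrate added; luminescence read after 1-1.5 hrs.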

[14] = qHTS to identify inhibitors of the type 1 interferon - major histocompatibility complex class I in skeletal muscle: primary screen against the NCATS Pharmaceutical Collection (AID 1347407);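 also: luminescence of HiBiT knocked into endogenous HLA-B as interferon-induced MHC class I level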; also: potency is read from the fitted curve at half-maximal effect
How it was run: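 Immortalized human myoblasts (C25cl48) with HiBiT knocked into endogenous HLA-B*08:01 were stimulated with 4 ng/ml IFN-beta and treated with compounds (8-point, 1:5, top 46 uM final) for 24 h at 37 C; HiBiT lytic luminescence read.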

[15] = target: Calcium and integrin-binding protein 1 (Homo sapiens) (UniProt Q99828); experiment: Confirmatory qHTS for Identification of Calcium Integrin Binding Protein 1 (CIB1) Competitor (AID 1508617); also: % is scaled to controls: 0 for no effect and ±100 for the full control effect; nearly all actives have a fitted effect of over 65% in size
How it was run: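 Confirmatory qHTS measures displacement of a FITC-alphaIIb peptide (100 nM) from CIB1-GST (1 uM) by fluorescence polarization. Calcium-containing HEPES buffer, pH 7.4; two 15 min room-temperature incubations.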

[16] = qHTS to identify inhibitors of the type 1 interferon - major histocompatibility complex class I in skeletal muscle: primary screen against the NCATS Mechanism Interrogation Plate v5.0 (MIPE) Libary (AID 1347411); also: nearly all actives have a fitted effect of over 65% in size; also: potency is read from the fitted curve at half-maximal effect;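 as to activity change, negative = inhibition: plate controls were vehicle for no effect and reference inhibitor for full effect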
How it was run: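 Seed engineered human myoblasts (HLA-B HiBit) in medium without dexamethasone containing 4 ng/ml IFN-beta; after 1 hr add compound titrations (top 46 uM final). Incubate 24 hrs at 37 C, lyse 10 min with HiBiT reagent, read luminescence.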

Lysine-specific demethylase 5B (Homo sapiens), sequence (Q9UGL1 whole entry, looked up): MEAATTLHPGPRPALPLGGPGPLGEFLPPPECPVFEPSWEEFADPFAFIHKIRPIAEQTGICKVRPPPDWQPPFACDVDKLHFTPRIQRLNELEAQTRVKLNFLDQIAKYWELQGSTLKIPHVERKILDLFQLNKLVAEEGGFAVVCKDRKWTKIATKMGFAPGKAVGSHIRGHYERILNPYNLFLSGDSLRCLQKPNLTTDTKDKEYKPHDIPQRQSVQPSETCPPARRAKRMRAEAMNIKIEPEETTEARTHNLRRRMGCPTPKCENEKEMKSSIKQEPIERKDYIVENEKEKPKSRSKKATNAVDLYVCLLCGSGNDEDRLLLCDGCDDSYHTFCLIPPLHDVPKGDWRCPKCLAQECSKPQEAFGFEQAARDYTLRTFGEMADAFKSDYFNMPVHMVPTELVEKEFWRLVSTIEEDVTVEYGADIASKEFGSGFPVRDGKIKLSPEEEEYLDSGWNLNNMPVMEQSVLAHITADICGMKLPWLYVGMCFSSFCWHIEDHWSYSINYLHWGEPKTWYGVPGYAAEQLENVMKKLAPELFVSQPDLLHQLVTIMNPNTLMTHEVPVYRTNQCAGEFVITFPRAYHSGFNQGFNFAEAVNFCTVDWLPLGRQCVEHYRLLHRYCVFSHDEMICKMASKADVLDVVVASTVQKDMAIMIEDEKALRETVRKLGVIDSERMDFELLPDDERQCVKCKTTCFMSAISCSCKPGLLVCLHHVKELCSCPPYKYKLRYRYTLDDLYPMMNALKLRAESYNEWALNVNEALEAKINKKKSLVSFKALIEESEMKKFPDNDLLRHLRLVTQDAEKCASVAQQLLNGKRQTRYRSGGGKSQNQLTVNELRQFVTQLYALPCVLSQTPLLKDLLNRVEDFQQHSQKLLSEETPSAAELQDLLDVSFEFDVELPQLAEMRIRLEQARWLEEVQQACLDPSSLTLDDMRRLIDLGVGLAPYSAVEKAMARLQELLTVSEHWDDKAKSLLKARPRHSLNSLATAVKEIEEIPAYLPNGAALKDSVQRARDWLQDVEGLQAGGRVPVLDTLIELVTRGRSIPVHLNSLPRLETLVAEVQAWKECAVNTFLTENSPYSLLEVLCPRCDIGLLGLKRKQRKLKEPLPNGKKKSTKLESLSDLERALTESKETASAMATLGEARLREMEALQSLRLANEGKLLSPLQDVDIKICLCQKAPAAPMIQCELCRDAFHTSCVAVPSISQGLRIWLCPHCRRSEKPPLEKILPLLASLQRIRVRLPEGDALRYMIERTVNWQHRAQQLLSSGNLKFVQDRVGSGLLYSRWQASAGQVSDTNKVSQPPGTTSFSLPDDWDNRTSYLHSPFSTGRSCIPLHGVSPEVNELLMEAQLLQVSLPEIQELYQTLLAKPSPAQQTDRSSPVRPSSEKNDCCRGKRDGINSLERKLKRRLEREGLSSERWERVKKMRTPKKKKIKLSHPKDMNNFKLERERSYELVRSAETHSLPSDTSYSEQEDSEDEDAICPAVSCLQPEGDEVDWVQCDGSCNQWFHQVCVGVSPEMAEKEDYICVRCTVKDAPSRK
Calcium and integrin-binding protein 1 (Homo sapiens), sequence (Q99828 whole entry, looked up): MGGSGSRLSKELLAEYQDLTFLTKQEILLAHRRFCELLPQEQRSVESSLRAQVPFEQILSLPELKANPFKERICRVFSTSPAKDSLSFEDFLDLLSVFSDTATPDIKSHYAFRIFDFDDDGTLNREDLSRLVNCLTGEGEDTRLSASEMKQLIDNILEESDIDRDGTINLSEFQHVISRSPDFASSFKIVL
Single-stranded DNA cytosine deaminase (Homo sapiens), sequence (Q9GZX7 whole entry, looked up): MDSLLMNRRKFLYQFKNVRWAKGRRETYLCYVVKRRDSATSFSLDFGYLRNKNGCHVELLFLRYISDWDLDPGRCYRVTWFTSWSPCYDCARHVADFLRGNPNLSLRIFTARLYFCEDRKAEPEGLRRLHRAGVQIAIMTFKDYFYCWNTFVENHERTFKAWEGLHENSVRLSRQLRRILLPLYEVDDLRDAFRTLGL
Protein phosphatase 1D (Homo sapiens), sequence (O15297 whole entry, looked up): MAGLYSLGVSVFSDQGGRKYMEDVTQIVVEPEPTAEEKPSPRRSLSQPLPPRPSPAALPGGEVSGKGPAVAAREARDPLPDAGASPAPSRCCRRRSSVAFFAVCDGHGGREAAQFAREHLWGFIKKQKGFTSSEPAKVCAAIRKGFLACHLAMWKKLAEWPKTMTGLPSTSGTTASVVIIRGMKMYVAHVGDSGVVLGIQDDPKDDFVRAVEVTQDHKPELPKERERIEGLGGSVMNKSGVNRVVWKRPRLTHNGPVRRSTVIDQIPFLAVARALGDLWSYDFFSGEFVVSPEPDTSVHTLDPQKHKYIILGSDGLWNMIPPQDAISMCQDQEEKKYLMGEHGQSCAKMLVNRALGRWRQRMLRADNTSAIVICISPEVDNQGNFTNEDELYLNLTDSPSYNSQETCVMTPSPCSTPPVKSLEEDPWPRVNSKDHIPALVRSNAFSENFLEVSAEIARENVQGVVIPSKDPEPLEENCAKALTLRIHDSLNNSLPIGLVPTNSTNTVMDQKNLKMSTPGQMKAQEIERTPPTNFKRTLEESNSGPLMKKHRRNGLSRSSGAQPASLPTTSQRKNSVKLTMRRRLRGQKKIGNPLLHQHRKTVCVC

CCCn1cnc2c1c(=O)n(CCCCC(C)=O)c(=O)n2C
inactive: outcome [1] | Potency [2] | outcome [3] | outcome [4] | outcome [5] | Potency [6] | outcome [7] | outcome [8] | outcome [9]

Cc1cc(C(C#N)c2ccc(Cl)cc2)c(Cl)cc1NC(=O)c1cc(I)cc(I)c1O (stereo not given)
inactive: outcome [12] | Potency [14] | outcome [7] | Potency [15]
active: Potency [10] 1780 nM | Potency [11] 13100 nM | Potency [13] 6.58 µM and 16.5 µM

CC[C@H]1CN2CCc3cc(OC)c(OC)cc3[C@@H]2C[C@@H]1C[C@H]1NCCc2cc(OC)c(OC)cc21
active: Potency [2] 282 nM | Potency [14] 264 nM | Potency [16] 658 nM
inactive: outcome [1] | outcome [3] | outcome [4] | outcome [5] | Potency [6] | outcome [8] | outcome [9]

NC(N)=NCCC[C@H](N)C(=O)O
inactive: outcome [1] | Potency [2] | activity change, negative = inhibition [14] -4.76% [at 3.83 µM] | outcome [3] | activity change, negative = inhibition [4] -3.57% [at 6.17 µM] | Potency [6] | outcome [7]

CC(C)(C(=O)O)c1ccc(C(O)CCCN2CCC(C(O)(c3ccccc3)c3ccccc3)CC2)cc1 (stereo not given)
inactive: outcome [1] | Potency [2] | Potency [14] | outcome [3] | outcome [4] | outcome [7]

CC1=C(/C=C/C(C)=C/C=C/C(C)=C/C(=O)O)C(C)(C)CCC1
inactive: outcome [1] | Potency [2] | Potency [14] | outcome [3] | Potency [16] | outcome [4] | outcome [5] | Potency [6] | outcome [7] | outcome [8] | outcome [9]

C[C@](N)(Cc1ccc(O)cc1)C(=O)O
inactive: outcome [1] | Potency [2] | activity change, negative = inhibition [14] -0.196% [at 3.83 µM] | outcome [3] | activity change, negative = inhibition [4] 3.41% [at 6.17 µM] | activity change, negative = inhibition [5] -0.695% [at 4.81 µM] | Potency [6] | outcome [7] | outcome [8] | activity change, negative = inhibition [9] 5.16% [at 12.4 µM]

C[C@]12CC[C@@H]3c4ccc(O)cc4CC[C@H]3[C@@H]1CCC2=O
inactive: outcome [1] | Potency [2] | Potency [14] | outcome [3] | outcome [4] | outcome [5] | Potency [6] | outcome [7] | outcome [8] | outcome [9]

CC(CN1c2ccccc2Sc2ccccc21)N(C)C (stereo not given)
inactive: outcome [1] | Potency [2] | Potency [14] | outcome [3] | outcome [4] | outcome [5] | Potency [6] | outcome [7] | outcome [8] | outcome [9]

CN(C)CCOC(C)(c1ccccc1)c1ccccn1 (stereo not given)
inactive: outcome [1] | Potency [2] | Potency [14] | outcome [3] | outcome [4] | outcome [5] | Potency [6] | outcome [7] | outcome [8] | outcome [9]
